# Luciferase inh = Firefly luciferase inhibition profiling of diverse chemical library using quantitative high-throughput screening; AID 1347043, 2019; purified P. pyralis luciferase, luminescence, biochemical; Potency, µM (titrated, usually from 115 µM), most hits filed as inhibitors; Luciferin 4-monooxygenase (Photinus pyralis), P08659; 76,000 compounds, 2.5% hits; further: potency means the concentration at half of the fitted maximal effect; nearly all actives have a fitted effect of over 65% in size
# Target sequence (P08659 whole entry, looked up): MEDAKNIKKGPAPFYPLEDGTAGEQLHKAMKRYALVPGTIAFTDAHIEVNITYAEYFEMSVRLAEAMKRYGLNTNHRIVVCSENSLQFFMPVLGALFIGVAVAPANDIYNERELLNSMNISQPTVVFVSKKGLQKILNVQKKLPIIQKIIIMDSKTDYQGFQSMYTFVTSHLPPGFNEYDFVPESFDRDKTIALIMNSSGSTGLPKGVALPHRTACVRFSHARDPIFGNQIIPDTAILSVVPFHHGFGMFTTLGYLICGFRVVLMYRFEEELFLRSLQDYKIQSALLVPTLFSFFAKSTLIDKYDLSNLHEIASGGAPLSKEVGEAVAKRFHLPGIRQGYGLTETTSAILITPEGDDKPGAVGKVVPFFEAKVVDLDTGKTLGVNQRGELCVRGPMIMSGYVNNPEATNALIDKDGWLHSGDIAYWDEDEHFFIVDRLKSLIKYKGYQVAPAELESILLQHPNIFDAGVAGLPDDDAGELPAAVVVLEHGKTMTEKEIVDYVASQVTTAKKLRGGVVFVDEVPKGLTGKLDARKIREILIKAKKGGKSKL
#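 Purified P. pyralis luciferase (10nM final) in 50mM Tris acetate pH 7.5, 10mM Mg acetate, 0.01% Tween-20, 0.05% BSA with 10uM D-luciferin and 10uM ATP. Compounds titrated qHTS. Luminescence imaged on CCD.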
# IP6K1 inh = Primary qHTS assay for small molecule inhibitors of Inositol hexaphosphate kinase 1 (IP6K1). activity change, % (series mostly up to about 58 µM). 140,000 compounds, 0.81% hits. AID 1645851, 2021. Inositol hexakisphosphate kinase 1 (Homo sapiens), Q92551. IP6K1 kinase, ADP-Glo luminescence, 2 h; hits give low values; in the data active means activity change below about -25%
#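 ADP-Glo luminescence measures ADP made by human IP6K1 during a 2 h RT reaction with ATP/IP6 (mix at 1.3 mM/130 uM); top library doses 57.5 and 19.1 uM final.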
# NIH3T3 tox = Cytotoxic Profiling in NIH 3T3 Cell Line of Diverse Libraries Using Quantitative High-Throughput Screening | AID 1345082, 2018 | Potency, µM (doses to about 96.7 µM), for the others: at the highest dose activity change, negative = cytotoxicity, actives largely listed as inhibitors | NIH 3T3 viability, CellTiter-Glo ATP luminescence, 48-72 h | 94,000 compounds, 4.3% hits; further: potency means the concentration at half of the fitted maximal effect; nearly all actives have a fitted effect of over 55% in size
#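 Cytotoxicity is measured as loss of cellular ATP: NIH 3T3 cells (400/well) are exposed to compound for 48 or 72 hr at 37 °C, then CellTiter-Glo luminescence is imaged after 10 min at room temperature.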
# SNCA viab count = GF-AFC viability counterscreen for inhibitors of alpha-synuclein gene (SNCA) expression | HEK-293-SNCA-luc viability, GF-AFC fluorescence, 24 h | Potency, µM (series often up to 57.1 µM), for the others: at the top dose activity change, negative = cytotoxicity, usual class: cytotoxic | 150,000 compounds, 0.12% hits;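 further: potency means the concentration at half of the fitted maximal effect; 0% = DMSO-treated cells and -100% = medium-only wells without cells; nearly all actives have a fitted effect of over 30% in size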
#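 HEK-293-SNCA-luc cells (1500/well) plated 24 h, then exposed 24 h to a dilution series; GF-AFC added 30 min at 37C, fluorescence 405/540 nm; normalised to medium-only and DMSO wells, Hill fit.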
# SNCA expr inhib = Primary qHTS assay for inhibitors of alpha-synuclein gene (SNCA) expression; HEK-293 SNCA-luciferase knock-in, luminescence, 24 h; Potency, µM (top dose mostly 57.2 µM), inactives show top-dose activity change, negative = inhibition, usual class: inhibitors; 140,000 compounds, 0.17% hits; AID 1671194, 2021;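 further: potency means the concentration at half of the fitted maximal effect; plate controls were DMSO cells for no effect and cell-free wells for full effect; nearly all actives have a fitted effect of over 45% in size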
# HEK cytotox = Cytotoxic Profiling in HEK 293 Cell Line of Diverse Libraries Using Quantitative High-Throughput Screening; HEK 293 viability, ATP luminescence (CellTiter-Glo), 48-72 h; Potency, µM (doses to about 115 µM), inactives show at the highest dose activity change, negative = cytotoxicity, actives largely listed as inhibitors; 94,000 compounds, 6.6% hits; AID 1345083, 2018; further: potency means the concentration at half of the fitted maximal effect; nearly all actives have a fitted effect of over 60% in size
#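 HEK 293 cells seeded at 250 cells/well were exposed to compound for 48 or 72 hr at 37 degree Celsius. Viability taken as ATP content by CellTiter-Glo luminescence.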
# IP6K1 conf = Confirmatory qHTS assay for small molecule inhibitors of Inositol hexaphosphate kinase 1 (IP6K1); shares compounds with IP6K1 inh; recombinant IP6K1 kinase, ADP-Glo luminescence, 2 h; Potency, µM (doses to about 49 µM), for inactives: top-dose activity change, negative = inhibition, most hits filed as inhibitors; 1,200 compounds, 13% hits; AID 1645852, 2021; further: potency means the concentration at half of the fitted maximal effect; nearly all actives have a fitted effect of over 65% in size
# * marks the source's active call; other numbers are inactive results; i = inactive; ? = inconclusive; . = no result shown; ! = not active in a repeat; [ ] = another dose, or the depositor's remark. Compounds with a hit are over-represented: about 7.3% of the library has one in this group of screens. Unless noted, the call rests on the fitted dose curve; in most records, active means well fitted curve in the direction sought with a large enough effect; inconclusive means small, poorly fitted or top-dose-only effect, or another doubt; inactive means no such curve, though single readings can be large; an effect the other way counts as inactive or inconclusive. Unless noted, on the % scale 0 is the no-effect control and ±100 the full control effect.
SMILES,Luciferase inh,IP6K1 inh,NIH3T3 tox,SNCA viab count,SNCA expr inhib,HEK cytotox,IP6K1 conf
NCc1ccc(-c2ccc(F)cc2F)cc1,.,-6,?,?,-21%[87.6 µM],?,.
CC(C)n1cc(CN2C[C@@H](COCC(N)=O)[C@H](c3ccncc3)C2)cn1,i,7,-13%,-3%,-2%,?,.
Cc1ccc(CN2C[C@]34C=C[C@H](O3)C(C(=O)N(C)Cc3ccsc3)C4C2=O)cc1C (some centres undefined),i,3,-17%,-3%,9%,-3%,.
COc1ccc(C(=O)N2CCC3(CC2)OC(=O)N(Cc2ccccc2F)C3(C)c2ccccc2)cn1 (centres undefined),i,-12,?,1%,-3%,?,.
Cc1cc(-c2ccc(C)c(S(=O)(=O)N3CCC(C)CC3)c2)on1,.,-26*,.,-5%,-9%,.,-17%
NC(=O)c1cc(-c2ccccc2F)cc2c1OCCN2Cc1cccnc1,i,-25*,?,-21%[87.6 µM],-17%[87.6 µM],?,?
CNCC(=O)N1CCCC(N2CCN(Cc3ccc4c(c3)OCO4)CC2)C1 (centres undefined),i,-37*,-4%,3%,2%,-18%,-8%
Cn1cc(-c2cnc3[nH]cc(CC(=O)Nc4ccccc4Cl)c3c2)cn1,i,-26*,?,6%[87.6 µM],44%[87.6 µM],-11%[172 µM],?
Cc1ccc(C)c(N2CCN(c3ccc(NC(=O)c4cccs4)cc3C(=O)O)CC2)c1,.,-33*,.,1%,20%,.,?
Cc1cccc(C(=O)N2CCC(Cc3nc(-c4cnccn4)no3)CC2)c1,i,-27*,-40%,-11%,-11%,-16%,4%
O=C(NCC1CCOCC1)C1CC(=O)N(c2n[nH]c3cccc(F)c23)C1 (centres undefined),i,4,1%,9%,0%,-12%,.
Cc1ccc(-c2nc(S(=O)(=O)c3ccc(Cl)cc3)c(N3CCCCC3)o2)cc1,.,-34*,.,21%,1%,.,?
CCc1nnc(NC(=O)c2nc(S(C)(=O)=O)ncc2Cl)s1,.,-35*,.,?,?,.,-10%
Cc1ccc(C)c(N2CCN(c3ncnc4c3nc3n4CCCC3)CC2)c1,.,-30*,.,-19%,23%,.,-3%
COCC1CCN(c2ccc(-c3nc(CCCc4ccccc4)no3)cn2)C1 (centres undefined),?,-33*,?,-4%,92%,?,-12%
COc1ccccc1NC(=O)Nc1cccc(-c2nnc3n2CCCC3)c1,?,-2,?,4%,22%,?,.
CC(C)NC(=O)N1Cc2ccccc2OC2(CCN(C(=O)N3CCN(C)CC3)CC2)C1,.,3,4%,3%,-25%,2%,.
CN1CCN(c2cc(=O)c3ccnc(-c4ccc(Cl)cc4)c3o2)CC1,i,-32*,?,-5%[87.6 µM],6%[87.6 µM],-6%[172 µM],?
N#Cc1cc(NC(=O)C(=O)O)c(Cl)c(NC(=O)C(=O)O)c1,.,-35*,.,-6%[23.9 µM],-1%[25.6 µM],.,-23%
O=C(CCS(=O)(=O)c1ccccc1)N(Cc1cccnc1)c1nc2ccc(F)cc2s1,.,-26*,.,-6%,42%,.,-12%
CCN1CC2(CCN(C(=O)c3cnc4c(O)cccn4c3=O)CC2)OC1=O,i,-27*,-1%,?,-11%,0%,-6%
CN1C(=O)c2cccn2CC1CNC(=O)c1cccn1C (centres undefined),i,-5,i,3%,9%,i,.
Cc1cccc(Oc2nc3c(c(=O)n(C)c(=O)n3C)n2C)c1,.,-27*,.,8%,11%,.,-18%
Cc1ccc(NC(=O)c2cc(S(=O)(=O)NC3CCCCCC3)ccc2F)cc1F,.,-27*,.,?,?,.,-6%
O=C(c1cc(F)ccc1F)N1CCCC(Cc2nncn2CC2CC2)C1 (centres undefined),i,-7,-15%,-14%,12%,-11%,.
SMILES,Luciferase inh,IP6K1 inh,NIH3T3 tox,SNCA viab count,SNCA expr inhib,HEK cytotox,IP6K1 conf
COc1ccc(-c2nc3c(c(SCC(=O)Nc4cccc(O)c4)n2)Cc2c(CO)cnc(C)c2O3)cc1,.,-29*,.,-22%,-8%,.,-3%
CCOC(=O)c1ccc(NC(=O)c2cc(=O)c3ccc(C)c(C)c3o2)cc1,.,-25*,.,-10%,13%,.,2%
CCN(CC)C(=O)[C@@H]1CCCN1[C@H](Cc1ccccc1)C(=O)NC,i,19,i,-10%[87.6 µM],-18%[87.6 µM],3%[172 µM],.
CCOC(=O)c1cccc(NC(=O)c2oc3c(c2C)-c2nn(CC)cc2CC3)c1,.,-28*,.,3%,34%,.,?
C[C@@H](NC(=O)/C(C#N)=C/c1ccc(O)c(O)c1)c1ccccc1,.,.,.,-8%,9%,.,.
COc1cc(OC)cc(-n2c(=O)c3ccccc3n(Cc3ccccc3C#N)c2=O)c1,.,-28*,.,-19%,7%,.,-14%
CC(=O)NCCNC(=O)[C@@H]1Cc2cn(Cc3cc(C)on3)c3cccc(c23)[C@H](CC(C)C)N1,i,7,-8%,-23%,-15%,?,.
COc1ccc(CNC(=O)c2cc3c(-c4ccccc4F)nn(C)c3s2)cc1,.,-36*,.,-21%,-10%,.,?
COc1ccc(CN2C(=O)O[C@@H]3CN(S(=O)(=O)N(C)C)C[C@@H]32)cc1OC,i,16,-1%,-3%,27%,i,.
COc1ccc(-c2cnc([C@@H]3COCCN3Cc3ccccc3)[nH]2)cc1,i,-8,?,-6%[87.6 µM],-17%[87.6 µM],?,.
COC(=O)c1ccc2nc(CO[C@H]3CN(Cc4ccccc4C)C[C@H]3F)[nH]c2c1,?,-10,?,-8%[87.6 µM],6%[87.6 µM],?,.
COc1ccc(CC(=O)N2CC(=O)N(c3ccc(Cl)cc3)CC2C)cc1 (centres undefined),i,26,-33%,2%,24%,?,.
CC(C)(C)C(=O)N1CCCN(c2ccnc3ccnn23)CC1,.,-18,-28%[138 µM],1%[87.6 µM],13%[87.6 µM],?,.
O=C(c1ccc(F)cc1)N1Cc2[nH]cnc2C[C@H]1c1nc(-c2ccc(Cl)cc2)no1,i,-39*,?,-3%[87.6 µM],2%[87.6 µM],?,?
COc1ccccc1-c1ccc(CN2CCC(N[S+](C)(=O)[O-])C2)cc1 (centres undefined),.,14,?,.,.,?,.
O=C(O)c1cccc(Nc2ncnc3ccc(Br)cc23)c1,.,-26*,.,0%,10%,.,?
